Values joined by “and” are separate entries in the source; they are usually repeats but may differ in a detail not shown here. Equal entries are not always repeated. The source holds several records for some structures; these can differ, active in one and inactive in another. Active and inactive are the calls of the source. The calls were made as follows: active = hit-call score of the fitted dose curve at least 0.9, where 1 is the maximum; inactive = score below 0.9.
Key:
[1] = ATG_PBREM_CIS: Attagene CIS-FACTORIAL HepG2 Assay for human Phenobarbital-responsive Enhancer Module (PBREM) (AID 2282955); conditions: HepG2 PBREM cis-reporter, Attagene multiplexed transcription; actives raise or lower the signal
How it was run: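 Cells were transfected with cis-element reporter units and treated for 24 h, after which RNA was extracted and reporter transcripts measured by RT-PCR and capillary electrophoresis.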

[2] = target: Paired box protein Pax-6 (Homo sapiens) (UniProt P26367); assay: ATG_Pax6_CIS: Attagene CIS-FACTORIAL HepG2 Assay for human Paired Box 6 (PAX6) (AID 2282956); conditions: HepG2 CIS-FACTORIAL PAX6 reporter transcription, RNA readout; actives raise or lower the signal
How it was run: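 Readout: reporter transcript fluorescence after RT-PCR and capillary electrophoresis. Cells: HepG2, transiently transfected with cis-regulated MRTUs. Exposure 24 h. Gain or loss of signal fitted bidirectionally relative to DMSO.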

[3] = ATG_PXRE_CIS: Attagene CIS-FACTORIAL HepG2 Assay for human Pregnane X Receptor Element (PXRE) (AID 2282957); conditions: HepG2 Attagene CIS-FACTORIAL PXRE reporter, mRNA; actives raise or lower the signal
How it was run: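 Endogenous transcription factor activity in HepG2 was gauged through induction of reporter mRNA driven by a cis-regulating promoter element, sampled 24 h post-treatment. Activity was fitted in both directions against DMSO negative control.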

[4] = ATG_PPRE_CIS: Attagene CIS-FACTORIAL HepG2 Assay for human Peroxisome Proliferator-activated Response Element (PPRE) (AID 2282958); conditions: HepG2 PPRE cis-element reporter, Attagene transcription factor profiling; actives raise or lower the signal
How it was run: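 In this cell-based multiplex, a PPRE cis element drives a reporter sequence in transiently transfected HepG2 cells. Following 24 h treatment, labeled cDNA amplicons are sized and quantified by capillary electrophoresis, with DMSO defining baseline.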

[5] = ATG_RORE_CIS: Attagene CIS-FACTORIAL HepG2 Assay for human RAR-related Orphan Receptor Element (RORE) (AID 2282959); conditions: HepG2 Attagene cis-factorial RORE reporter, mRNA; actives raise or lower the signal
How it was run: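 Endogenous factor activity at a cis response element is read as reporter transcript levels in HepG2 cells, 24 h post-dose. Transcripts are quantified by RT-PCR with capillary electrophoresis, and data fitted in both directions against DMSO.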

[6] = ATG_Sox_CIS: Attagene CIS-FACTORIAL HepG2 Assay for human SRY-box transcription factor (SOX) (AID 2282960); conditions: HepG2 Attagene cis-factorial SOX reporter, mRNA; actives raise or lower the signal
How it was run: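 Measures mRNA induction of a SOX1-associated reporter in HepG2 after 24 h dosing. Fluorescently labelled RT-PCR fragments are separated by capillary electrophoresis, and gain or loss relative to DMSO control is fitted.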

[7] = target: Transcription factor Sp1 (Homo sapiens) (UniProt P08047); assay: ATG_Sp1_CIS: Attagene CIS-FACTORIAL HepG2 Assay for human Specificity Protein 1 (Sp1) (AID 2282961); conditions: HepG2 Sp1 cis-reporter transcription, actives raise or lower the signal
How it was run: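 Cells: HepG2, transiently transfected with cis-regulated multiplexed reporters. Exposure: 24 h. Detection: reporter transcripts amplified, fluorescently labeled, restriction-digested and sized by capillary electrophoresis. Analysis: bidirectional fit relative to DMSO.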

[8] = ATG_SREBP_CIS: Attagene CIS-FACTORIAL HepG2 Assay for human Sterol Regulatory Element Binding (SREBP) (AID 2282962); conditions: HepG2 Attagene cis-factorial SREBP reporter, mRNA; actives raise or lower the signal
How it was run: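 Readout: fluorescent reporter-transcript peaks resolved by capillary electrophoresis after RT-PCR. Cells were human HepG2 carrying transfected cis-promoter reporter constructs, dosed for 24 h. Gain or loss of signal was fitted against DMSO controls.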

[9] = target: Signal transducer and activator of transcription 3 (Homo sapiens) (UniProt P40763); assay: ATG_STAT3_CIS: Attagene CIS-FACTORIAL HepG2 Assay for human Signal Transducer and Activator of Transcription 3 (STAT3) (AID 2282963); conditions: HepG2, Attagene cis-factorial STAT3 reporter transcription; actives raise or lower the signal
How it was run: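 Fluorescence intensity of 6-FAM-labelled reporter fragments, separated by capillary electrophoresis after RT-PCR, gave the signal. Cells were HepG2 transfected with cis-element reporter units and treated 24 h; fitting was bidirectional relative to DMSO.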

[10] = ATG_TA_CIS: Attagene CIS-FACTORIAL HepG2 Assay for human TA Basal Promoter (AID 2282964); conditions: HepG2 Attagene CIS-factorial TA basal promoter reporter; actives raise or lower the signal
How it was run: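 Transient MRTU transfection of HepG2 preceded 24 h compound exposure. Reporter mRNA levels were then read by RT-PCR with capillary electrophoresis, and this background-control endpoint was fitted bidirectionally to DMSO.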

Chain of Transcription factor Sp1 (Homo sapiens) (P08047 whole entry, looked up): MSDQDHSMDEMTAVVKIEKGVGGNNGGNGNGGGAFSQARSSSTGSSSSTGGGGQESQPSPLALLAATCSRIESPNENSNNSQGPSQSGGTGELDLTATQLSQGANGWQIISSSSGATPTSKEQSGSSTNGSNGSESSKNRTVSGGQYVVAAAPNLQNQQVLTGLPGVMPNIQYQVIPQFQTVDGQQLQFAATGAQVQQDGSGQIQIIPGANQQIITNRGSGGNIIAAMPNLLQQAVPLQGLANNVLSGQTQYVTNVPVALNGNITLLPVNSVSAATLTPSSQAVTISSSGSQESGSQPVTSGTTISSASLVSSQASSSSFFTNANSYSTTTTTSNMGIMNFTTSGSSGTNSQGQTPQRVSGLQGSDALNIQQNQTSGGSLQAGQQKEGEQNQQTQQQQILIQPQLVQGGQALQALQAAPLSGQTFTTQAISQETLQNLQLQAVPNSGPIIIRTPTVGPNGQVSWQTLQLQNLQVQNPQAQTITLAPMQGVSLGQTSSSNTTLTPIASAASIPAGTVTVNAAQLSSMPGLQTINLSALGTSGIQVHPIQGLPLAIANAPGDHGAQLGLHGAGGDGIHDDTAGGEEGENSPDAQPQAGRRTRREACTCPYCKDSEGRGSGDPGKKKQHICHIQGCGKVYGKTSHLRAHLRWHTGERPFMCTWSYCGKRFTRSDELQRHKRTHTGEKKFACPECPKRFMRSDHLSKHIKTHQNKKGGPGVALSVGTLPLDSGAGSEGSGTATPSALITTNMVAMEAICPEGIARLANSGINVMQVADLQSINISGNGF
Chain of Paired box protein Pax-6 (Homo sapiens) (P26367 whole entry, looked up): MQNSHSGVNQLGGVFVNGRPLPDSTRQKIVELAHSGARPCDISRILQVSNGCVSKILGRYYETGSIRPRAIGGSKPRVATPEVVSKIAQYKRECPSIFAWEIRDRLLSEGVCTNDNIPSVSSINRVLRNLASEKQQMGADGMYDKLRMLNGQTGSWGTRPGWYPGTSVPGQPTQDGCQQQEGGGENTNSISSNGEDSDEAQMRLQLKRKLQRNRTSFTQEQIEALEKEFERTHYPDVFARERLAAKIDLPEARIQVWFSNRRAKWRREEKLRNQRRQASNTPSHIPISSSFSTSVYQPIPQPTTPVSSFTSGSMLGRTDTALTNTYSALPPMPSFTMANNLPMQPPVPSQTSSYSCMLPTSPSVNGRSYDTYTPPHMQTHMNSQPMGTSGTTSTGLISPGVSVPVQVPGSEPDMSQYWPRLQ
Chain of Signal transducer and activator of transcription 3 (Homo sapiens) (P40763 whole entry, looked up, the tested form may be a part): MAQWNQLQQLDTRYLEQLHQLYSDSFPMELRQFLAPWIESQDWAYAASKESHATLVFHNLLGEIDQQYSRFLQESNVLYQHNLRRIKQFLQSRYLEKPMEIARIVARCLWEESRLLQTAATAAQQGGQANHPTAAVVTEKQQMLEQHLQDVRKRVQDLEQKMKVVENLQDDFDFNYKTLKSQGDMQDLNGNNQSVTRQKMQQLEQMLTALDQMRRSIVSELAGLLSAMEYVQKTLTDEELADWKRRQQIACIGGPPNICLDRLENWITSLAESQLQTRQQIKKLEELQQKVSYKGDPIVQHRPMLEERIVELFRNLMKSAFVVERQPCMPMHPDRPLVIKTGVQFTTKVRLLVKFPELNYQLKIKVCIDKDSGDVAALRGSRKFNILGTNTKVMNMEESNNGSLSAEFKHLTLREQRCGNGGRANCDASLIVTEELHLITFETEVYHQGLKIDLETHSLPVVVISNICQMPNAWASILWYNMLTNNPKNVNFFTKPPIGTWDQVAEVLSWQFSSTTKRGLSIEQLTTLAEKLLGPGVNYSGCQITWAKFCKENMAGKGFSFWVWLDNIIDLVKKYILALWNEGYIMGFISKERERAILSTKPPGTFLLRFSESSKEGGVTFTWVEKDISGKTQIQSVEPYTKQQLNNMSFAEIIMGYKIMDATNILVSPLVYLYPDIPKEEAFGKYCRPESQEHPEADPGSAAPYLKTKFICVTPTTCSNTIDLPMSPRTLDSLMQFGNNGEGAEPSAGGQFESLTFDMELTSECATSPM

SMILES	outcome [1]	outcome [2]	AC50 [3]	outcome [4]	outcome [5]	outcome [6]	outcome [7]	outcome [8]	outcome [9]	outcome [10]	AC50 [1]	AC50 [2]	outcome [3]	AC50 [5]	AC50 [6]	AC50 [10]	AC50 [7]	AC50 [8]	AC50 [4]
CC(C)(C)C(O)/C(=C\c1ccc(Cl)cc1Cl)n1cncn1 (configuration not stated)	inactive	inactive	5 µM (active)	inactive	inactive	inactive	inactive	inactive	inactive	inactive									
Oc1cc(Cl)ccc1Oc1ccc(Cl)cc1Cl	inactive	inactive	2.98 µM (active) [middle of 7 runs]	inactive	inactive	inactive	inactive	inactive	inactive	inactive	2.91 µM (active) and 3.38 µM (active) and 17.3 µM (active)	13.9 µM (active) and 8.6 µM (active)	inactive	12.7 µM (active) and 15.1 µM (active) and 15.8 µM (active)	11.1 µM (active) and 10.3 µM (active)	17.4 µM (active)			
CCC(C)(C)C(=O)OC1=C(c2ccc(Cl)cc2Cl)C(=O)OC12CCCCC2	inactive	inactive		inactive	inactive	inactive	inactive	inactive		inactive			inactive						
CCc1ccc(C(=O)NN(C(=O)c2cc(C)cc(C)c2)C(C)(C)C)cc1	inactive	inactive	1.28 µM (active)	inactive	inactive	inactive	inactive	inactive		inactive									
N#CN	inactive	inactive		inactive	inactive	inactive	inactive	inactive		inactive			inactive						
O=C(Nc1ccccc1)Nc1cnns1	inactive		66.5 µM (active)	inactive	inactive					inactive		85 µM (active)			50 µM (active)		21.1 µM (active)	50 µM (active)	
COP(=S)(OC)Oc1ccc(SC)c(C)c1		inactive	10.8 µM (active)	inactive		inactive	inactive			inactive	39.3 µM (active)			53.7 µM (active)				24.7 µM (active)	
CC(C)N(C(=O)COc1nnc(C(F)(F)F)s1)c1ccc(F)cc1		inactive	7.54 µM (active)	inactive	inactive	inactive	inactive	inactive	inactive	inactive	11.5 µM (active)								
CNC(=O)Oc1cccc(N=CN(C)C)c1	inactive	inactive				inactive	inactive		inactive	inactive			inactive	90.4 µM (active)				84.6 µM (active)	32.7 µM (active)
COc1cc(OC)nc(NC(=O)NS(=O)(=O)c2cc(NC=O)ccc2C(=O)N(C)C)n1	inactive	inactive	17.1 µM (active)	inactive	inactive	inactive	inactive	inactive		inactive									
CNC(=O)CSP(=S)(OC)OC	inactive	inactive		inactive	inactive	inactive	inactive	inactive		inactive			inactive						
CCCN(CCOc1c(Cl)cc(Cl)cc1Cl)C(=O)n1ccnc1	inactive	inactive	828 nM (active) and 60.9 µM (active)	inactive	inactive	inactive	inactive	inactive		inactive	2.92 µM (active)						4.43 µM (active)	11.1 µM (active)	
COP(=S)(OC)Oc1ccc([N+](=O)[O-])cc1	inactive	inactive		inactive	inactive	inactive	inactive	inactive		inactive			inactive						
OCCOc1ccccc1	inactive	inactive		inactive	inactive	inactive	inactive	inactive	inactive	inactive			inactive						
CNC(=O)Oc1ccccc1OC(C)C	inactive	inactive		inactive	inactive	inactive	inactive	inactive		inactive			inactive						
CCS(=O)(=O)c1cccnc1S(=O)(=O)NC(=O)Nc1nc(OC)cc(OC)n1	inactive	inactive	60.5 µM (active)	inactive	inactive	inactive	inactive	inactive		inactive			inactive						
O=C(O)CCCOc1ccc(Cl)cc1Cl	inactive	inactive	27.1 µM (active)	inactive	inactive	inactive	inactive	inactive	inactive	inactive			inactive						22.9 µM (active)
O=[N+]([O-])c1c(Cl)c(Cl)c(Cl)c(Cl)c1Cl	inactive					inactive	inactive	inactive	inactive	inactive		50 µM (active)	inactive	10.7 µM (active)					2.32 µM (active)
CC(C)(C)C(O)C(Oc1ccc(Cl)cc1)n1cncn1 (configuration not stated)	inactive	inactive	1.27 µM (active) [middle of 6 runs]		inactive	inactive	inactive	inactive	inactive	inactive	2.82 µM (active) and 5.04 µM (active) and 7.04 µM (active)							48.7 µM (active) and 23.2 µM (active) and 24 µM (active)	
COC(=O)c1ccccc1CS(=O)(=O)NC(=O)Nc1nc(OC)cc(OC)n1	inactive	inactive	33.9 µM (active)	inactive	inactive	inactive	inactive	inactive	inactive	inactive			inactive						
CCC(C)(NC(=O)c1cc(Cl)c(C)c(Cl)c1)C(=O)CCl (configuration not stated)	inactive	inactive	1.58 µM (active)	inactive	inactive	inactive	inactive	inactive	inactive	inactive									
Oc1ccc(Cl)cc1Cc1ccccc1	inactive	inactive		inactive		inactive	inactive	inactive		inactive	13.6 µM (active)	8.56 µM (active)	inactive		8.2 µM (active)	17.5 µM (active)	13.4 µM (active)	7.03 µM (active) and 6.32 µM (active)	9.13 µM (active) [middle of 6 runs]
CN1CSC(=S)N(C)C1	inactive	inactive			inactive	inactive		inactive	inactive	inactive			inactive				50 µM (active)		10.3 µM (active)
CC1(C)C(C=C(Cl)Cl)C1C(=O)OC(C#N)c1ccc(F)c(Oc2ccccc2)c1 (configuration not stated)	inactive	inactive	2.93 µM (active)		inactive	inactive	inactive	inactive		inactive									8.12 µM (active)
